PriA SSB inh: K. pneumoniae PriA-SSBct interaction inhibition. AlphaScreen SSBct-PriA binding, biotinylated peptide. inhibition, % at 33 µM. 0.6% of 430,000 active; in the data active = inhibition mostly above about 37%, no sharp cut-off; inactive = mostly below about 20%
Mtb hypoxia inh: reduces hypoxia-regulated biosensor signal in M. tuberculosis. M. tuberculosis hypoxia-regulated fluorescent reporter, fluorescence. fluorescence inhibition, % (concentration not given with the values). 0.1% of 300,000 active. AID 1159583; in the data active = fluorescence inhibition mostly above about 23%, no sharp cut-off; inactive = mostly below about 17%
TcdB inh: TcdB glycohydrolase inhibition; P18177; TcdB glycohydrolase enzymatic assay, plate reader; inhibition, % at 9.99 µM; 0.24% of 350,000 active; AID 652162; in the data active = inhibition above about 10%
PrP 5UTR inh: inhibition of PrP 5' UTR reporter expression; cell-based PrP 5' UTR mRNA reporter, plate reader; inhibition, % (no concentration beside the values); 0.35% of 340,000 active; in the data active = inhibition above about 52%
FadD28 binding: M. tuberculosis FadD28 bisubstrate binding inhibition. FadD28 bisubstrate probe binding, fluorescence polarization. inhibition, % at 12.5 µM. 0.22% of 360,000 active; in the data active = inhibition above about 8.5%, passing the limit was not always enough
BioA inh: inhibitors of Mycobacterium tuberculosis BioA enzyme; purified M. tuberculosis BioA enzyme, plate reader; inhibition, % at 9.99 µM; 0.096% of 360,000 active; AID 602481; in the data active = inhibition above about 40%
Each line names hits and unclear results; the compound was inactive in the other large screens; ! = not confirmed by another sample. Only some compounds are listed: those with a hit (about 1% of all), similar ones and a draw of the others.

C[C@@H]1CN([C@H](C)CO)C(=O)Cc2cc(NS(=O)(=O)c3ccc(F)cc3)ccc2O[C@H]1CN(C)Cc1ccccc1	none (no result: PriA SSB inh, Mtb hypoxia inh, PrP 5UTR inh, FadD28 binding)
Cc1noc(/C=C/N(C)C)c1S(=O)(=O)N(C)CC(=O)NC1CCCCC1	none (no result: Mtb hypoxia inh, TcdB inh, BioA inh)
COc1ccc(SCC2CCN(C(=O)c3cccc(N(C)C)c3)CC2)cc1	PriA SSB inh 42.0 (no result: Mtb hypoxia inh, TcdB inh, PrP 5UTR inh, FadD28 binding, BioA inh)
O=C(Nc1nc(-c2ccccn2)cs1)NC1CCCC1	PriA SSB inh 130 (no result: Mtb hypoxia inh, TcdB inh, PrP 5UTR inh, FadD28 binding, BioA inh)
CN(C(=O)C(=O)Nc1nc(-c2ccccn2)cs1)C1CCSC1 (stereo unspecified)	PriA SSB inh 138 (no result: Mtb hypoxia inh, TcdB inh, PrP 5UTR inh, FadD28 binding, BioA inh)
Cc1cccc(-n2ncc3c(N(C)Cc4ccccc4)ncnc32)c1	PriA SSB inh 104.2
OC(CNCc1ccccc1)Cn1ccc2ccccc21 (stereo unspecified)	none
CCc1cc(/C(Cc2ccccn2)=N\O)c(O)cc1O	TcdB inh 15 (no result: PriA SSB inh, Mtb hypoxia inh)
Cc1nn2cc(-c3cccc(Cl)c3)cnc2c1Cl	none
O=C(CSc1nc2ccccc2[nH]1)NC1CCCc2ccccc21 (stereo unspecified)	TcdB inh 13.2, FadD28 binding inconclusive (no result: BioA inh)
CO[C@@H](CNC(=O)C(=O)Nc1ccon1)c1ccco1	none (no result: Mtb hypoxia inh, TcdB inh, PrP 5UTR inh, FadD28 binding, BioA inh)
CC(C)NS(=O)(=O)c1ccc(OCC(=O)Nc2cccc3ccccc23)cc1	none (no result: TcdB inh)
CC(NC(=O)NC(=O)c1cccc(Cl)c1)c1ccccc1 (stereo unspecified)	none
C[C@H]1CCCCO[C@H](CN(C)C(=O)C2CCCCC2)[C@@H](C)CN([C@@H](C)CO)C(=O)c2cc(NC(=O)CCC(F)(F)F)ccc2O1	none (no result: PriA SSB inh, Mtb hypoxia inh, PrP 5UTR inh, FadD28 binding)
COc1ccc(C(=O)N2C(=S)C(c3ccccc3)=NC23CCC(C)CC3)cc1OC (stereo unspecified)	PriA SSB inh 37 (no result: Mtb hypoxia inh, TcdB inh, PrP 5UTR inh, FadD28 binding, BioA inh)
NC(=S)N=Nc1c(O)[nH]c2ccccc12	none (no result: TcdB inh)
N#Cc1c(NC(=O)c2ccccc2Cl)n(Cc2ccccc2)c2nc3ccccc3nc12	PriA SSB inh 53.3 (no result: Mtb hypoxia inh, BioA inh)
Oc1ccc(NC(=S)Nc2ccc(O)cc2)cc1	none (no result: BioA inh)
Nc1ccc2c(c1)[nH]c(=O)c1ccccc12	none (no result: Mtb hypoxia inh, BioA inh)
CC(C)NC(=O)Nc1ccc2c(c1)C(=O)N([C@H](C)CO)C[C@@H](C)[C@H](CN(C)S(=O)(=O)c1cn(C)cn1)OCCCC[C@H](C)O2	none (no result: PriA SSB inh, Mtb hypoxia inh, PrP 5UTR inh, FadD28 binding)
COc1ccc(C(CCN2CCOCC2)c2c(OC)cc(OC)c3ccc(=O)oc23)cc1 (stereo unspecified)	none
COc1ccc2nc3ccccc3nc2c1NC(=O)c1ccc(Cl)cc1	none (no result: TcdB inh)
COc1ccc(C(CC(=O)O)N2Cc3ccccc3C2=O)cc1OC (stereo unspecified)	none
Cc1ccc(NC(=O)OCc2cc(-c3ccccc3)on2)cc1	none (no result: BioA inh)
C[C@H](CO)N1C[C@H](C)[C@H](CN(C)Cc2ccc(Oc3ccccc3)cc2)Oc2cc(-c3ccncc3)ccc2S1(=O)=O	TcdB inh 17.2 (no result: PriA SSB inh, Mtb hypoxia inh, PrP 5UTR inh, FadD28 binding)
Cc1cc(C(=O)O)n(C(C)(C)C)n1	none
O=C(Oc1c(CN2CCOCC2)cc(Cl)c2cccnc12)c1cccc([N+](=O)[O-])c1	PriA SSB inh 105.0 (no result: Mtb hypoxia inh, TcdB inh, PrP 5UTR inh, FadD28 binding, BioA inh)
CC(C)(C)n1nnnc1CN1C2CCC1CC(NC(=O)Nc1ccccc1)C2 (stereo unspecified)	none (no result: TcdB inh)
CC(=O)Nc1ccc(NC(=O)CSc2ccc3nnc(-c4ccccn4)n3n2)cc1	PriA SSB inh 39
CC(=O)N(Cc1ccccc1)c1ncc2c(n1)c(=O)c(C#N)c1ccccn12	PriA SSB inh 48 (no result: TcdB inh)
Cc1csc(N(C(=O)c2ccccc2F)c2ccccc2)n1	none (no result: BioA inh)
CN(O)C=c1ccc2c(n1)C(=O)C=CC=2	PriA SSB inh 95.5 (no result: Mtb hypoxia inh, TcdB inh, PrP 5UTR inh, FadD28 binding, BioA inh)
O=C(NN1C(=O)/C(=C\c2ccc(O)c([N+](=O)[O-])c2)SC1=S)c1ccccc1Cl	FadD28 binding 15 (no result: Mtb hypoxia inh)
Nc1ccc2c(c1)Nc1ccccc1CC2	PriA SSB inh 58, TcdB inh 15 (no result: BioA inh)
CNC(=O)Cn1ncc2c3ccccc3n(C)c2c1=O	none (no result: TcdB inh)
CC(=O)c1ccc2c(c1)C1C=CCC1C(c1cc3c(cc1Br)OCO3)N2 (stereo unspecified)	none (no result: Mtb hypoxia inh)
O=C(C[n+]1ccc(CCSc2ccc(F)cc2)cc1)c1ccccc1	PriA SSB inh 46 (no result: TcdB inh)
Cc1cc(NN=Cc2ccccc2O)nc(N2CCOCC2)n1	none (no result: TcdB inh, PrP 5UTR inh, FadD28 binding, BioA inh)
CCN(CC)c1ccc(N)cc1	PriA SSB inh 65 (no result: Mtb hypoxia inh, TcdB inh)
O=[N+]([O-])c1ccc2nc(-c3ccccc3[N+](=O)[O-])[nH]c2c1	none (no result: BioA inh)
CCOC(=O)[C@H]1[C@H]2COc3ccc(C)cc3[C@@H]2N2C(=O)CN(Cc3ccco3)C(=O)[C@@]12C	none (no result: Mtb hypoxia inh)
O=c1[nH]c2cc(O)ccc2c2ccccc12	TcdB inh 10 (no result: PriA SSB inh, Mtb hypoxia inh, PrP 5UTR inh)
COc1cc(OC)cc(C(=O)Nc2ccc(Nc3ccccc3)cc2)c1	PriA SSB inh 45
COC(=O)c1ccc(NC(=S)Nc2ccc(O)cc2)cc1	TcdB inh 10.1 (no result: BioA inh)
COCCNC(=O)N1CCC(S(C)(=O)=O)CC1	none (no result: Mtb hypoxia inh, TcdB inh, PrP 5UTR inh, FadD28 binding, BioA inh)

From PubChem
